A word on the inhibition: it is the relative decrease from the control value, in per cent.

This assay addresses Genome polyprotein (dengue virus type 2) (UniProt P29990).
[1] abbreviates: Thailand/16681/1984, Concentration 25.0 uM, Number of replicates 1.0.

Each structure is given as a SMILES string. Among all 2,000 compounds or so, about 110 (5.5%) showed an effect of 50% or more. This excerpt belongs to a sample that is enriched for strong results.

As to `CCCOc1ccc(NC(=O)C2CCN(c3ccc(C=O)cc3)CC2)cc1`, the inhibition under setting [1] came to 0.636%.
Take `O=Cc1ccc(N2CCC(C(=O)N3CCN(C(c4ccc(F)cc4)c4ccc(F)cc4)CC3)CC2)cc1`: the inhibition under setting [1] stood at 1.35%.
As to `COc1cccc(Cn2ncc(C3CCNCC3)c2C)n1`, the inhibition by setting is: (Thailand/16681/1984, Concentration 49.5 uM, Number of replicates 2.0, Standard deviation 0.6865140838852157 %) -2.28%; (Thailand/16681/1984, Concentration 99.01 uM, Number of replicates 2.0, Standard deviation 1.8857815426916016 %) -0.708%; (Thailand/16681/1984, Concentration 198.0 uM, Number of replicates 2.0, Standard deviation 1.685903611817113 %) -0.083%.
On to `O=Cc1ccc(N2CCC(C(=O)NCCCn3nccc3C3CC3)CC2)cc1`, for which, under setting [1], the inhibition amounted to 15.6%.
Same read-out and setting: in the case of `O=Cc1ccc(N2CCC(C(=O)Nc3cc(C(F)(F)F)ccn3)CC2)cc1` it was 10.8%.
In the case of `Cc1cc(CO)c2cccc(Cc3cccc(NC(=O)c4nc(C5CCNCC5)oc4C)c3)c2n1`, the inhibition runs as follows: (Thailand/16681/1984, Concentration 49.95 uM, Number of replicates 2.0, Standard deviation 2.427412589513284 %) -2.68%; (Thailand/16681/1984, Concentration 99.9 uM, Number of replicates 2.0, Standard deviation 2.040383474434353 %) -3.1%.
For `Cc1cc(CO)c2cccc(C[C@H](NC(=O)c3nc(C4CCNCC4)oc3C)C(=O)O)c2n1`, the inhibition runs as follows: (Thailand/16681/1984, Concentration 49.95 uM, Number of replicates 2.0, Standard deviation 0.8080216779744858 %) 2.79%; (Thailand/16681/1984, Concentration 99.9 uM, Number of replicates 2.0, Standard deviation 0.4573836691864076 %) 10%.
`CNc1ccccc1C(=O)Nc1ccccc1Cc1cccc2c(CO)cc(C)nc12`: the inhibition runs as follows: (Thailand/16681/1984, Concentration 49.95 uM, Number of replicates 2.0, Standard deviation 0.9187611737377075 %) -6.32%; (Thailand/16681/1984, Concentration 99.9 uM, Number of replicates 2.0, Standard deviation 0.9402243720481833 %) -7.75%.
As for `Cc1cc(CO)c2cccc(NC(=O)c3nc(-c4ccccc4)oc3C(F)(F)F)c2n1`, the inhibition was determined as 28.1% (Thailand/16681/1984, Concentration 49.95 uM, Number of replicates 2.0, Standard deviation 3.021297847027803 %) and 43.6% (Thailand/16681/1984, Concentration 99.9 uM, Number of replicates 2.0, Standard deviation 2.6625533133971393 %).
For the compound `Cc1cc(CO)c2cccc(NC(=O)c3nc(C4CCNCC4)oc3C)c2n1`, the inhibition (Thailand/16681/1984, Concentration 49.95 uM, Number of replicates 2.0, Standard deviation 36.17788639576005 %) worked out at 67.7% and the inhibition (Thailand/16681/1984, Concentration 99.9 uM, Number of replicates 2.0, Standard deviation 0.36888000776056334 %) came to 98.7%.
Regarding `Cc1cc(CO)c2cccc(Cc3ccccc3NC(=O)c3nc(C4CCNCC4)oc3C)c2n1`, the inhibition runs as follows: (Thailand/16681/1984, Concentration 49.95 uM, Number of replicates 2.0, Standard deviation 1.1742415452444355 %) 3.36%; (Thailand/16681/1984, Concentration 99.9 uM, Number of replicates 2.0, Standard deviation 2.967451033370285 %) 69.9%.
In the case of `Cc1nccc(Cn2cc(C3CCNCC3)c(C)n2)n1`, the inhibition (Thailand/16681/1984, Concentration 49.5 uM, Number of replicates 2.0, Standard deviation 0.12424043789356491 %) is -1.07%; the inhibition (Thailand/16681/1984, Concentration 99.01 uM, Number of replicates 2.0, Standard deviation 0.32682664095966646 %) is -0.665%; the inhibition (Thailand/16681/1984, Concentration 198.0 uM, Number of replicates 2.0, Standard deviation 1.945197851645592 %) came to 1.76%.
For `CN(Cc1nc2ccccc2n1C)C(=O)C1CCN(c2ccc(C=O)cc2)CC1`, under setting [1], the inhibition came to 14.9%.
Turning to `CNC(=O)c1nccnc1NS(=O)(=O)c1ccc(Oc2ccccc2Cl)cc1`, the inhibition (Thailand/16681/1984, Concentration 49.5 uM, Number of replicates 2.0, Standard deviation 1.5095148361141704 %) was determined as 0.146%; the inhibition (Thailand/16681/1984, Concentration 99.01 uM, Number of replicates 2.0, Standard deviation 1.499470483470751 %) is 2.7%; the inhibition (Thailand/16681/1984, Concentration 198.0 uM, Number of replicates 2.0, Standard deviation 0.45486328764545614 %) came to 7.74%.
Turning to `CNC(=O)c1ccncc1NS(=O)(=O)c1ccc(Oc2ccccc2Cl)cc1`, the inhibition (Thailand/16681/1984, Concentration 49.5 uM, Number of replicates 2.0, Standard deviation 3.023334340601001 %) was -2.48%; the inhibition (Thailand/16681/1984, Concentration 99.01 uM, Number of replicates 2.0, Standard deviation 3.20078374174672 %) is -0.672%; the inhibition (Thailand/16681/1984, Concentration 198.0 uM, Number of replicates 2.0, Standard deviation 2.339843576600017 %) came to 2.95%.
As to `CNC(=O)c1cc(Cl)c(OC)cc1NS(=O)(=O)c1ccc(Oc2ccccc2Cl)cc1`, the inhibition (Thailand/16681/1984, Concentration 49.5 uM, Number of replicates 2.0, Standard deviation 1.7443589304782063 %) worked out at 79.2%; the inhibition (Thailand/16681/1984, Concentration 99.01 uM, Number of replicates 2.0, Standard deviation 0.14348540542006383 %) stood at 98.5%; the inhibition (Thailand/16681/1984, Concentration 198.0 uM, Number of replicates 2.0, Standard deviation 0.05118043543332502 %) was 99.3%.
On to `CNC(=O)c1cc(Cl)cc(OC)c1NS(=O)(=O)c1ccc(Oc2ccccc2Cl)cc1`, for which the inhibition was 1.45% (Thailand/16681/1984, Concentration 49.5 uM, Number of replicates 2.0, Standard deviation 0.8103097460864452 %); 1.53% (Thailand/16681/1984, Concentration 99.01 uM, Number of replicates 2.0, Standard deviation 1.6946405270728757 %); -0.559% (Thailand/16681/1984, Concentration 198.0 uM, Number of replicates 2.0, Standard deviation 1.1024722794831296 %).
`CNC(=O)c1cc(Cl)c(F)cc1NS(=O)(=O)c1ccc(Oc2ccccc2Cl)cc1`: the inhibition reads like this: (Thailand/16681/1984, Concentration 49.5 uM, Number of replicates 2.0, Standard deviation 0.030615470758313425 %) 98.6%; (Thailand/16681/1984, Concentration 99.01 uM, Number of replicates 2.0, Standard deviation 0.03013533386007732 %) 99.7%; (Thailand/16681/1984, Concentration 198.0 uM, Number of replicates 2.0, Standard deviation 0.00477978979592347 %) 98.7%.
Turning to `Cc1cc(NS(=O)(=O)c2ccc(Oc3ccccc3Cl)cc2)c(C(=O)NCC(F)(F)F)cc1F`, the inhibition is, setting by setting: (Thailand/16681/1984, Concentration 49.5 uM, Number of replicates 2.0, Standard deviation 0.004288863304468577 %) 80.7%; (Thailand/16681/1984, Concentration 99.01 uM, Number of replicates 2.0, Standard deviation 0.05387243894141284 %) 85%; (Thailand/16681/1984, Concentration 198.0 uM, Number of replicates 2.0, Standard deviation 0.06674981844803736 %) 82.2%.
On to `CNC(=O)c1cn(S(=O)(=O)c2ccc(Oc3ccccc3Cl)cc2)c2ccc(Cl)cc12`, for which the inhibition (Thailand/16681/1984, Concentration 49.5 uM, Number of replicates 2.0, Standard deviation 1.1380993582408887 %) came to 0.625%; the inhibition (Thailand/16681/1984, Concentration 99.01 uM, Number of replicates 2.0, Standard deviation 1.0406365412270837 %) turned out to be 4.48%; the inhibition (Thailand/16681/1984, Concentration 198.0 uM, Number of replicates 2.0, Standard deviation 0.5161930213749926 %) turned out to be 12.8%.

These data come from ChEMBL document CHEMBL5606460, “ASAP - DENV-2 NS2B-NS3 protease fluorescence single point” (2024).
